# Reference: article PMC4336329 (PLoS ONE, 2015)
# The campaign covered roughly 310,000 compounds. About 14,000 (4.5%) showed an effect of 50% or more. Effects have a minus sign here. The sample holds strong results, similar compounds and a random draw of the others, so the mix is not that of the screen.
# Molecular target: human ether-à-go-go-related gene (hERG) potassium channel (human, UniProt Q12809)
# Test: primary screen, population patch clamp on CHO cells stably expressing hERG; higher = less effect of the substance
# 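Further: peak tail current of the secondary pulse compared with the same well before compound.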
# human ether-à-go-go-related gene (hERG) potassium channel, sequence (Q12809 whole entry, looked up): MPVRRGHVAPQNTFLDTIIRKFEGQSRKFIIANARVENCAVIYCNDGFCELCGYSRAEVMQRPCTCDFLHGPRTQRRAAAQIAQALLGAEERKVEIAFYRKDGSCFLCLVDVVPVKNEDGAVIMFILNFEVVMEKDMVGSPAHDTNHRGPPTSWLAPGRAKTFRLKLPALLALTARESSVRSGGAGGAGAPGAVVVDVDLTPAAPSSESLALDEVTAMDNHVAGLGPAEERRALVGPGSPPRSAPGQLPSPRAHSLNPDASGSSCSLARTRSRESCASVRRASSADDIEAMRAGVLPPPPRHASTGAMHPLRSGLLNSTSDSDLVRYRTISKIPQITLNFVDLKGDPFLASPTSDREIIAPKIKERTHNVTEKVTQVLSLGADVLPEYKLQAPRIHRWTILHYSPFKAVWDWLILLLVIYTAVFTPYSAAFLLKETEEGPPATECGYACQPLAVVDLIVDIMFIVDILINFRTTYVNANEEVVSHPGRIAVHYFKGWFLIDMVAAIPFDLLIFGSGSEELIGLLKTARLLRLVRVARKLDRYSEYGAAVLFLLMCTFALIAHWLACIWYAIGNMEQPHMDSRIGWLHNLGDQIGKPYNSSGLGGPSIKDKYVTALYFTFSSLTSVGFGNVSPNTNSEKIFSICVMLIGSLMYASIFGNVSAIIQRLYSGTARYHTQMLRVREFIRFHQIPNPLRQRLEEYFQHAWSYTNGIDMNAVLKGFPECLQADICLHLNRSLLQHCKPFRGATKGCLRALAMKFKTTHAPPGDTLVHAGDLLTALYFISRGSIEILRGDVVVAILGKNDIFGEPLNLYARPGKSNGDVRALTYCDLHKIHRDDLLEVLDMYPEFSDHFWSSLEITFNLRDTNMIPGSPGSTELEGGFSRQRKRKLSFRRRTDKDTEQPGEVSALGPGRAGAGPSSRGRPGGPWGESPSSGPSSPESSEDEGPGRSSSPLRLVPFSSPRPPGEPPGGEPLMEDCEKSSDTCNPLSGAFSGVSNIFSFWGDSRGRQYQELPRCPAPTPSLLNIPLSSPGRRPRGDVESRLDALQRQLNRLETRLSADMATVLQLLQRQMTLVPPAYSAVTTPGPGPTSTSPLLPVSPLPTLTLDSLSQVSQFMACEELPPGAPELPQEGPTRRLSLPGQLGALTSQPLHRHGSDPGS
row,Structure (SMILES),"hERG current change (%, negative = inhibition) at 10uM [%]"
1,Cc1oc2ccccc2c1CNC(=O)N(C)C,14.2
2,CC1(C)OC2CC3C4CC(F)C5=CC(=O)C=CC5(C)C4(F)C(O)CC3(C)C2(C(=O)CO)O1 (stereo not drawn),-7.01
3,Cc1cc(C)n(CC(O)COCc2ccco2)n1 (stereo not drawn),-3.37
4,O=C(Cc1ccc([N+](=O)[O-])cc1)N1CCN(c2ccc([N+](=O)[O-])cc2)CC1,-73.7
5,Cc1cc(C)cc(NC(=O)c2cc(C)nn2C)c1,0.0741
6,O=C(N/N=C/c1cccnc1)c1ccc(CN2c3cccc4cccc(c34)S2(=O)=O)cc1,5.22
7,COc1ccccc1NC(=O)CCSc1nnc(-c2ccncc2)o1,-2.96
8,COc1ccccc1CN(C)C(=O)c1cc(-c2cccs2)nc2ccccc12,4.13
9,CC(=O)NC12CC3CC(C1)CC(C(=O)Nc1nc4ccc(F)cc4s1)(C3)C2,-56.9
10,N#Cc1cccc(Nc2c3c(nc4ccccc24)CCC3)c1,-72.2
11,COC(=O)CC1C(=O)NCCN1Cc1cn(-c2ccc(C)cc2)nc1-c1cccc(C)c1 (stereo not drawn),-9.55
12,c1ccc(-c2nnc3ccc(N4CCC5(CC4)OCCO5)nn23)cc1,-46.8
13,CCOC(=O)C1CCN(c2ncnc3c2cnn3-c2ccc(OC)cc2)CC1,-16.2
14,N=c1c(S(=O)(=O)c2ccc(Cl)cc2)cc2c(=O)n3ccccc3nc2n1Cc1ccco1,13.1
15,Clc1cccc(Cc2ccc(Cl)nn2)c1,-3.46
16,Cc1ccccc1CN1CCN(Cc2ccc3cccc(F)c3n2)CC1CCO (stereo not drawn),-32.7
17,COc1cccc(/C=N/NC(=O)CNC(=O)c2ccc3c(c2)OCCO3)c1O,-0.701
18,Cc1cc(Cl)ccc1C(=O)C1CCCN(C(=O)c2snnc2C)C1 (stereo not drawn),-56.1
19,COC(=O)c1ccnc(/C=N/O)c1,10.7
20,CCc1cc(=O)oc2cc(C)cc(OCC(=O)NCc3ccccn3)c12,-40
21,COc1ccc(OCCCC(=O)Nc2nncs2)cc1,0.955
22,CCC(NC(=O)C1CCCO1)c1ccccc1 (stereo not drawn),22.8
23,CCOCCn1c(=O)c2c(nc3n2CC(C)CN3CCc2ccccc2)n(C)c1=O (stereo not drawn),-71.5

row,Structure (SMILES),"hERG current change (%, negative = inhibition) at 10uM [%]"
1,CSc1cccc(NC(=O)C2CCN(S(=O)(=O)c3cnc[nH]3)CC2)c1,9.39
2,CCN(CC)C(=O)C1CCCN(Cc2cccc(F)c2)C1 (stereo not drawn),7.43
3,Cc1ccc(OCC(O)Cn2c3ccccc3c3ccccc32)cc1 (stereo not drawn),8.1
4,CCCc1cc(=O)oc2cc(C)cc(OCC(=O)NCc3cccnc3)c12,-44.4
5,COCC(=O)OCC(=O)N1N=C(c2ccc(Cl)cc2)CC1c1ccco1 (stereo not drawn),-28.1
6,CCOC(=O)c1cn(CC)c2cc(F)c(F)cc2c1=O,3.48
7,C=CCN(c1ccccc1)S(=O)(=O)c1cccc(C(=O)O)c1,16
8,CCN1C(=O)/C(=C2/C=Cc3cc(C)ccc3N2CC)N(C)C1=S,-54.8
9,CCOc1ccc(S(=O)(=O)N(CC)CC)cc1NC(=O)c1ccc(N2CCCC2=O)cc1,18.2
10,O=C(Nc1ccccc1C(=O)Nc1ccccn1)c1cccc([N+](=O)[O-])c1,-58.2
11,CC1CCN(C(=O)COC(=O)CCc2c[nH]c3ccccc23)CC1,9.1
12,COc1ccc(C2=NOC(Cn3nc(C(=O)NCc4ccco4)cc3-c3ccccc3)C2)cc1 (stereo not drawn),-68.2
13,COc1ccc(Cl)cc1NC(=O)CN1CCN(C(=O)N2CCOCC2)CC1,-38.8
14,COc1ccc(C(=O)NC(C)c2ccc(-n3ccnc3)cc2)c(OC)c1 (stereo not drawn),-53.8
15,COCCn1nnnc1CN1CCN2CCCC2C1.Cl (stereo not drawn),3.16
16,CCOC(=O)CNC(=O)c1cnn2cccnc12,2.78
17,O=C(Nn1cnnc1)c1ccc(Cl)cc1,17.7
18,N#Cc1c(C(F)(F)F)cc(-c2ccccc2)nc1SCC(=O)N1CCOCC1,-8.28
19,COc1ccccc1C(=O)COC(=O)CCNS(=O)(=O)c1ccc(C)c(C)c1,-21.9
20,NC(=O)C1(N2CCCCC2)CCN(CC(=O)Nc2ccccc2-c2ccccc2)CC1,14.6
21,Brc1ccc(-c2csc(N/N=C/c3cccnc3)n2)cc1,19.6
22,CC1=CC(=O)C=C(C)C1=NOC(=O)c1cccc([N+](=O)[O-])c1,9.59
